Paper PMC7862700, “An all-to-all approach to the identification of sequence-specific readers for epigenetic DNA modifications on cytosine”

Experiments:
Test in all cases: DAPPL (digital affinity profiling via proximity ligation, sequencing); 10 mM Tris-HCl pH 7.5, 50 mM NaCl, 1 mM DTT, 4% glycerol, room temperature, 30 min; GST-TFs on glutathione beads, 16-mer random dsDNA library, 0.1% formaldehyde crosslink after washing; high values mean tight binding
Conditions in all cases: protein: recombinant; tags: N-terminal GST; dsDNA, one strand shown
FLI1 = biological target: T1, FLI1 (Homo sapiens, UniProt Q01543 1-452)
T1 sequence: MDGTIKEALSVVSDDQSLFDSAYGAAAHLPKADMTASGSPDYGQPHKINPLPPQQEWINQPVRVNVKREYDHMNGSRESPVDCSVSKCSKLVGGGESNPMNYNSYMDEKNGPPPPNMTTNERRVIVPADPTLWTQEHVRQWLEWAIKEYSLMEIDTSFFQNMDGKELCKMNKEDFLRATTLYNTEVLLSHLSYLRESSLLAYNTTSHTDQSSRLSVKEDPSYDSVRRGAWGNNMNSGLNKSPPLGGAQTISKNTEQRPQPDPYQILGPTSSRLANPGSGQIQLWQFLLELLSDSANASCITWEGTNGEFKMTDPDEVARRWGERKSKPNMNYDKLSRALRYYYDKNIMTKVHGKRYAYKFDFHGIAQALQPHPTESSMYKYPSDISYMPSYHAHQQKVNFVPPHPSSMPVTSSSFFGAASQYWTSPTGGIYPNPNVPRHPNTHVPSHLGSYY
How it was run: (§1)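 Each value of binding signal is a hexamer's read frequency for a factor divided by the same hexamer's frequency in the tag-only sample. Barcoded, bead-captured GST fusions of human transcription factors made in yeast were pooled with that sample and incubated with 200 nmole of a random double-stranded 16-mer DNA library in Tris/NaCl/DTT/glycerol buffer at room temperature for 30 min. Washing, 0.1% formaldehyde crosslinking, proximity ligation, PCR and Illumina NextSeq500 sequencing followed.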

ELK1 = biological target: T2, ELK1 (Homo sapiens, UniProt P19419 1-428)
T2 sequence: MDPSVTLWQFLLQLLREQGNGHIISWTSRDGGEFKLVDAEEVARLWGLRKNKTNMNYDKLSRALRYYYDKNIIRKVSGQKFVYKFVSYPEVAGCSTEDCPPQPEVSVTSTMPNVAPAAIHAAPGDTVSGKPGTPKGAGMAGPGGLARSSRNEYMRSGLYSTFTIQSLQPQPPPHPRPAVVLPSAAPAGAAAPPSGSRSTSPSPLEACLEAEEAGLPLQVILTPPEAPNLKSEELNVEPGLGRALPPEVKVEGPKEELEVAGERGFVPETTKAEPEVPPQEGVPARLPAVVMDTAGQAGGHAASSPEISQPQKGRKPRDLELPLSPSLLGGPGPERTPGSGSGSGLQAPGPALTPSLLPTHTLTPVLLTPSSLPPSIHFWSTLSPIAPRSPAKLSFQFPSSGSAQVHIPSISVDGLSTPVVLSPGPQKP
How it was run: as §1

GABPA = biological target: T3, GABPA (Homo sapiens, UniProt Q06546 1-454)
T3 sequence: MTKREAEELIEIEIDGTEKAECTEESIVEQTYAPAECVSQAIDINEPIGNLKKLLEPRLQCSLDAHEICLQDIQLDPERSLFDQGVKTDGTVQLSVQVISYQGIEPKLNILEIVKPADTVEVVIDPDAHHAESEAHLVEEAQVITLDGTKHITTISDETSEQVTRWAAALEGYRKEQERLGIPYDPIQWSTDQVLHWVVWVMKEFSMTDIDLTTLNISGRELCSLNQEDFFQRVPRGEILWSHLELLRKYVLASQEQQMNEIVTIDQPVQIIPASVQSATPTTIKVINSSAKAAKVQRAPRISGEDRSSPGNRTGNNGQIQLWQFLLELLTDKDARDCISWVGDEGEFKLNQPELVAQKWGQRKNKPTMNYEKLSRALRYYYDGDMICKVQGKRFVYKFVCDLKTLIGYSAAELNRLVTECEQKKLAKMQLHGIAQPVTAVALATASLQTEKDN
How it was run: as §1

ERG = biological target: T4, ERG (Homo sapiens, UniProt P11308 1-479)
T4 sequence: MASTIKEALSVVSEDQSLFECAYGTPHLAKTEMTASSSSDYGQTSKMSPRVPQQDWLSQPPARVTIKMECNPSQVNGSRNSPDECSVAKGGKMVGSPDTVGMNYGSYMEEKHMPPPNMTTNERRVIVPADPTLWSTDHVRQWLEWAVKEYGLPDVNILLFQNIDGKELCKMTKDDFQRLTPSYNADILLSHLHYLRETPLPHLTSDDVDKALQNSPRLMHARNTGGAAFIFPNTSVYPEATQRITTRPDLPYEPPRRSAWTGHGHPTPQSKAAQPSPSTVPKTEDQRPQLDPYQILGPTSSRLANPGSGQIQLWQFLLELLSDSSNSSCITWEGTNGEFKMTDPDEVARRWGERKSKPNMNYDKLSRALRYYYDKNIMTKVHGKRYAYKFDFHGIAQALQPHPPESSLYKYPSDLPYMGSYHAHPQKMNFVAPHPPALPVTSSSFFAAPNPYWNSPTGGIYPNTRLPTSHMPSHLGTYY
How it was run: as §1

ELF1 = ELF1 (Homo sapiens, UniProt P32519 1-619)
ELF1, sequence (P32519 whole entry): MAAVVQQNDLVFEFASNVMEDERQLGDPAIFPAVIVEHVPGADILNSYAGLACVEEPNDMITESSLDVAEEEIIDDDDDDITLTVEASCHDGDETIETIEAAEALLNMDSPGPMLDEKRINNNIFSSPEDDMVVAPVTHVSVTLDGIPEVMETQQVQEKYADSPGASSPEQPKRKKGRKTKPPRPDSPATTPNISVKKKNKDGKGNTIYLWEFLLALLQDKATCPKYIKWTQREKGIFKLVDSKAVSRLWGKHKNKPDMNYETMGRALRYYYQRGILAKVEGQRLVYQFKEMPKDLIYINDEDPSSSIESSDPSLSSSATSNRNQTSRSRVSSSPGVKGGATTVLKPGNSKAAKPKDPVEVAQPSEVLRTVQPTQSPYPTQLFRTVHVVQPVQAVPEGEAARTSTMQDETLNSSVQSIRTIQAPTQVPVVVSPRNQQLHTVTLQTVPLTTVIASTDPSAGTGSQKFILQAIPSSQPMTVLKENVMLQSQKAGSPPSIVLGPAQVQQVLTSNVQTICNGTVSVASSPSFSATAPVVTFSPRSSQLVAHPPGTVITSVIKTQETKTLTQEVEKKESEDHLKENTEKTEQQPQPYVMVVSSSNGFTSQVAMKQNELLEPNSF
How it was run: as §1

EHF = biological target: T5, EHF (Homo sapiens, UniProt Q9NZC4 1-300)
T5 sequence: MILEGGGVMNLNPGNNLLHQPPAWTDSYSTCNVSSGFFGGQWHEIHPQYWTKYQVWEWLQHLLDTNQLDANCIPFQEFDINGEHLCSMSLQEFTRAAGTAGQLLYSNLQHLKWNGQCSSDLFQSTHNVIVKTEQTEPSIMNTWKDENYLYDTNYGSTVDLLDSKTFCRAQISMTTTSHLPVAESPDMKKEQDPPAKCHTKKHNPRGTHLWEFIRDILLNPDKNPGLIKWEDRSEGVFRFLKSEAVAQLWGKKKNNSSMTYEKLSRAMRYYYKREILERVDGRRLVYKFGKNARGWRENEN
How it was run: as §1

SPI1 = SPI1 (Homo sapiens, UniProt P17947 1-270)
How it was run: as §1

SPIB = SPIB (Homo sapiens, UniProt Q01892 1-262)
SPIB, sequence (Q01892 whole entry): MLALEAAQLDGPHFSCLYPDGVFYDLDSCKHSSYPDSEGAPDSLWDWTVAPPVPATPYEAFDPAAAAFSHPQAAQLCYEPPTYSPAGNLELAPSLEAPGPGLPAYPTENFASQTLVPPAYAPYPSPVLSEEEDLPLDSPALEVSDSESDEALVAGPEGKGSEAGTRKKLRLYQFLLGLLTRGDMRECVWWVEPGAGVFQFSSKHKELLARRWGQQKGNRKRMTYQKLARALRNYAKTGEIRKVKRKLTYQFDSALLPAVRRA
How it was run: as §1

ELK3 = biological target: T6, ELK3 (Homo sapiens, UniProt P41970 1-407)
T6 sequence: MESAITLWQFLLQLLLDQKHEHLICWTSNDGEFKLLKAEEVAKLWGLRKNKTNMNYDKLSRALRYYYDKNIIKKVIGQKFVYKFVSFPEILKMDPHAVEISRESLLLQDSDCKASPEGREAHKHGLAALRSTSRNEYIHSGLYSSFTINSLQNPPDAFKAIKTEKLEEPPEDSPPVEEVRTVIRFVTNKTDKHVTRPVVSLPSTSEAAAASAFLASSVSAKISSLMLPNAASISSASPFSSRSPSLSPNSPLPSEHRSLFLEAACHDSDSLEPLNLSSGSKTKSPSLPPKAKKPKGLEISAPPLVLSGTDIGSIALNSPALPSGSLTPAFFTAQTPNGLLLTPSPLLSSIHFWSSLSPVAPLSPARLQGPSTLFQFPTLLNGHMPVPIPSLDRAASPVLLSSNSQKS
How it was run: as §1

With TACCGA the binding signal (FLI1) was 1.26 fold enrichment (6-mer frequency, TF over GST control), the binding signal (ELK1) was 1.1 fold enrichment (6-mer frequency, TF over GST control) and the binding signal (GABPA) was 1.13 fold enrichment (6-mer frequency, TF over GST control). For the same sequence, the binding signal (ERG) was 1.07 fold enrichment (6-mer frequency, TF over GST control), the binding signal (ELF1) was 1.17 fold enrichment (6-mer frequency, TF over GST control) and the binding signal (EHF) was 1.1 fold enrichment (6-mer frequency, TF over GST control). For the same sequence, the binding signal (SPI1) was 1.12 fold enrichment (6-mer frequency, TF over GST control), the binding signal (SPIB) was 1.16 fold enrichment (6-mer frequency, TF over GST control) and the binding signal (ELK3) was 1.12 fold enrichment (6-mer frequency, TF over GST control).
In the case of TATTTC, the binding signal (FLI1) was 2.04 fold enrichment (6-mer frequency, TF over GST control), the binding signal (ELK1) was 2.09 fold enrichment (6-mer frequency, TF over GST control) and the binding signal (GABPA) was 2.06 fold enrichment (6-mer frequency, TF over GST control). The binding signal (ERG) was 2.32 fold enrichment (6-mer frequency, TF over GST control), the binding signal (ELF1) was 2.06 fold enrichment (6-mer frequency, TF over GST control) and the binding signal (EHF) was 2.21 fold enrichment (6-mer frequency, TF over GST control). For the same sequence, the binding signal (SPI1) was 2.02 fold enrichment (6-mer frequency, TF over GST control), the binding signal (SPIB) was 2.19 fold enrichment (6-mer frequency, TF over GST control) and the binding signal (ELK3) was 2.21 fold enrichment (6-mer frequency, TF over GST control).
With CCTATT the binding signal (FLI1) was 1.47 fold enrichment (6-mer frequency, TF over GST control), the binding signal (ELK1) was 1.55 fold enrichment (6-mer frequency, TF over GST control) and the binding signal (GABPA) was 1.49 fold enrichment (6-mer frequency, TF over GST control). The binding signal (ERG) was 1.53 fold enrichment (6-mer frequency, TF over GST control), the binding signal (ELF1) was 1.56 fold enrichment (6-mer frequency, TF over GST control) and the binding signal (EHF) was 1.64 fold enrichment (6-mer frequency, TF over GST control). For the same sequence, the binding signal (SPI1) was 1.55 fold enrichment (6-mer frequency, TF over GST control), the binding signal (SPIB) was 1.44 fold enrichment (6-mer frequency, TF over GST control) and the binding signal (ELK3) was 1.4 fold enrichment (6-mer frequency, TF over GST control).
With AAGCTG the binding signal (FLI1) was 1.21 fold enrichment (6-mer frequency, TF over GST control), the binding signal (ELK1) was 1.24 fold enrichment (6-mer frequency, TF over GST control) and the binding signal (GABPA) was 1.16 fold enrichment (6-mer frequency, TF over GST control). For the same sequence, the binding signal (ERG) was 1.13 fold enrichment (6-mer frequency, TF over GST control), the binding signal (ELF1) was 1.16 fold enrichment (6-mer frequency, TF over GST control) and the binding signal (EHF) was 1.08 fold enrichment (6-mer frequency, TF over GST control). For the same sequence, the binding signal (SPI1) was 1.03 fold enrichment (6-mer frequency, TF over GST control), the binding signal (SPIB) was 1.14 fold enrichment (6-mer frequency, TF over GST control) and the binding signal (ELK3) was 1.08 fold enrichment (6-mer frequency, TF over GST control).
For CCGCCC, the binding signal (FLI1) was 1.33 fold enrichment (6-mer frequency, TF over GST control), the binding signal (ELK1) was 1.39 fold enrichment (6-mer frequency, TF over GST control) and the binding signal (GABPA) was 1.27 fold enrichment (6-mer frequency, TF over GST control). For the same sequence, the binding signal (ERG) was 1.29 fold enrichment (6-mer frequency, TF over GST control), the binding signal (ELF1) was 1.35 fold enrichment (6-mer frequency, TF over GST control) and the binding signal (EHF) was 1.29 fold enrichment (6-mer frequency, TF over GST control). The binding signal (SPI1) was 1.17 fold enrichment (6-mer frequency, TF over GST control), the binding signal (SPIB) was 1.19 fold enrichment (6-mer frequency, TF over GST control) and the binding signal (ELK3) was 1.48 fold enrichment (6-mer frequency, TF over GST control).
With TTACGC the binding signal (FLI1) was 1.15 fold enrichment (6-mer frequency, TF over GST control), the binding signal (ELK1) was 1.06 fold enrichment (6-mer frequency, TF over GST control) and the binding signal (GABPA) was 1.07 fold enrichment (6-mer frequency, TF over GST control). For the same sequence, the binding signal (ERG) was 1.08 fold enrichment (6-mer frequency, TF over GST control), the binding signal (ELF1) was 1.12 fold enrichment (6-mer frequency, TF over GST control) and the binding signal (EHF) was 1.06 fold enrichment (6-mer frequency, TF over GST control). For the same sequence, the binding signal (SPI1) was 1.07 fold enrichment (6-mer frequency, TF over GST control), the binding signal (SPIB) was 1.02 fold enrichment (6-mer frequency, TF over GST control) and the binding signal (ELK3) was 1.21 fold enrichment (6-mer frequency, TF over GST control).
In the case of GAAGCA, the binding signal (FLI1) was 1.23 fold enrichment (6-mer frequency, TF over GST control), the binding signal (ELK1) was 1.35 fold enrichment (6-mer frequency, TF over GST control) and the binding signal (GABPA) was 1.3 fold enrichment (6-mer frequency, TF over GST control). The binding signal (ERG) was 1.34 fold enrichment (6-mer frequency, TF over GST control), the binding signal (ELF1) was 1.25 fold enrichment (6-mer frequency, TF over GST control) and the binding signal (EHF) was 1.26 fold enrichment (6-mer frequency, TF over GST control). For the same sequence, the binding signal (SPI1) was 1.28 fold enrichment (6-mer frequency, TF over GST control), the binding signal (SPIB) was 1.25 fold enrichment (6-mer frequency, TF over GST control) and the binding signal (ELK3) was 1.43 fold enrichment (6-mer frequency, TF over GST control).
